Assay results reported in PubChem BioAssay AID623992 (NMMLSC, 2012).
Results with a measured potency or affinity are listed apart. Activity calls are given as the source filed them.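 The calls were made as follows: active = compounds whose fitted half-maximal effective concentration for blocking dye efflux is below 100 µM; inactive = the rest.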

biological target: Benomyl/methotrexate resistance protein (Candida albicans) (UniProt P28873); assay: Candida albicans Mdr1 pump blockade titration – singleplex, Cherry Pick2 set, dose response (AID 623992); details: S. cerevisiae AD/CaMDR1, Nile Red efflux, flow cytometry; series mostly up to 100 µM; efflux inhibition response: at the top concentration
Sequence (P28873 whole entry, looked up): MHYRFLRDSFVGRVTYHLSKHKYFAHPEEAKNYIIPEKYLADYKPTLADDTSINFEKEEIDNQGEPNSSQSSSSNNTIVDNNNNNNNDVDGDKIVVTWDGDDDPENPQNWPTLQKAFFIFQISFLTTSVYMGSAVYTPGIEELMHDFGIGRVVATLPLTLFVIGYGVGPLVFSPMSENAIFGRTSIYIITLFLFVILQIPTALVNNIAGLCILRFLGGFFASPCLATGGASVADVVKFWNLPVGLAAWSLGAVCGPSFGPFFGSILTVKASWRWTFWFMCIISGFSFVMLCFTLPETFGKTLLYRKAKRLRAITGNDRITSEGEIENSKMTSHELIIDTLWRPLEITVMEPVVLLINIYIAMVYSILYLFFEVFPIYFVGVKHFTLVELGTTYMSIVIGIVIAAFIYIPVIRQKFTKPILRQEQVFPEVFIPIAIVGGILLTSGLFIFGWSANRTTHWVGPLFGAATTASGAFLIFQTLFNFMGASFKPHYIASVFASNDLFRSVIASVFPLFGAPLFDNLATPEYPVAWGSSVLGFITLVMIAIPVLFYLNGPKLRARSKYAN

outcome, inactive:
CCC(=O)N1CCN(c2ccc(Cl)cc2NC(=O)c2ccc3c(c2)OCCO3)CC1
Cc1ccc(O)c(C(=O)c2cnc3c(c2)CN(CCC(C)C)C(=O)N3)c1
CC1CN(c2nc3ccccc3nc2C(C#N)C(=O)NCc2ccc3c(c2)OCO3)CC(C)O1 (stereo unspecified)
COc1ccc(CNC(=O)C(C#N)c2nc3ccccc3nc2N2CCN(C)CC2)cc1 (stereo unspecified)

Efflux inhibition response, inactive:
Cc1ccc(O)c(C(=O)c2cnc3c(c2)CN(C)C(=O)N3)c1 0.89%
COc1ccc(O)c(C(=O)c2cnc3c(c2)CN(C)C(=O)N3)c1 0.72%
Cc1ccc(-c2c[n+](CC(=O)N3c4ccccc4Sc4ccccc43)c3n2CCC3)cc1 -1.07%
Cc1cc(C)c2sc(N(CCCN(C)C)C(=O)c3ccc(Br)s3)nc2c1 68.6%
N#CC(C(=O)NCc1ccccc1)c1nc2ccccc2nc1N1CCCC1 (stereo unspecified) -0.29%
C[C@@]12C(=O)Nc3ccc(Cl)cc3C(=O)N1[C@H]1c3cc(Cl)ccc3OC[C@@H]1[C@@H]2c1ccccc1 -0.59%
CC(C)C(=O)N1CCN(c2ccccc2NC(=O)c2ccc3c(c2)OCCO3)CC1 0.84%
O=C(NCCc1ccc(Cl)cc1)C1CCC(CNc2nc(=S)[nH]c3ccccc23)CC1 (stereo unspecified) -0.35%
NC1=NC[C@@H](Cc2ccc(O)cc2)N1CCCCC1CCCCC1 -0.9%
O=C(C1CCCN(c2ncnc3c2nc2n3CCCCC2)C1)N1CCN(c2ccccc2F)CC1 (stereo unspecified) -1.04%
NS(=O)(=O)c1ccc(N2N=C(c3ccccc3)CC2c2ccc(F)cc2)cc1 (stereo unspecified) -0.06%
NC1=NC[C@H](Cc2ccc(O)cc2)N1CCCCC1CCCCC1 -0.18%
